About 3,900 (1.3%) of roughly 310,000 compounds were called active.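 The calls were made as follows: active = calcium-response B-score plate-corrected more than 3 library SD below zero, starting fluorescence within 5 deviations, no agonist response on first addition; inactive = the rest.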 The entries come from a sample that favours actives as a whole.

In this experiment the target is Mas-related G-protein coupled receptor member X1 (Homo sapiens) (UniProt Q96LB2). Briefly: blockade of BAM8-22-evoked MrgX1 calcium response – HEK293 cells, Fluo-4 calcium flux, primary screen (AID 588676).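 As to B-score: peak minus trough fluorescence over baseline after final BAM8-22 challenge near maximal dose.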 To be noted: Fluo-4, BAM8-22 antagonism, at 10 µM; active compounds read low. For orientation: A change in cytosolic calcium serves as a functional read-out for many receptors and channels.
Mas-related G-protein coupled receptor member X1 (Homo sapiens), sequence (Q96LB2 whole entry, looked up): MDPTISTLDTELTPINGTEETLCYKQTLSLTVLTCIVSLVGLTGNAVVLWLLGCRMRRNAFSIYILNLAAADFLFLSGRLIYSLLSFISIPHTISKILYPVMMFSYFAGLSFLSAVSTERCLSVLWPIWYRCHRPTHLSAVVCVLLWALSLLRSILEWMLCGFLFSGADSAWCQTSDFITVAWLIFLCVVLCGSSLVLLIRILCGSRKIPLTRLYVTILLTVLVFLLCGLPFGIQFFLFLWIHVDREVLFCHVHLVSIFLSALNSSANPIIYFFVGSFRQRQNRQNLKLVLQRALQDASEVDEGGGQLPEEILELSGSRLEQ
As to `Cn1nccc1C(=O)NC1CCCc2c1cnn2-c1ccc(F)cc1F` (configuration not stated), the B-score entry is “inactive”.
Take `C#C[C@]1(O)CC[C@H]2[C@@H]3CCC4=CC(=O)CC[C@@H]4[C@H]3CC[C@@]21CC`: the B-score entry was “inactive”.
Take `O=C(CN1CCN(c2ccc(O)cc2)CC1)Nc1ccc(-c2ccccc2)cc1`: the B-score entry is “inactive”.
Consider `CCn1c(SCC(=O)Nc2cc(C)ccc2C)nnc1-c1cnccn1`, for which the B-score entry was “inactive”.
Turning to `CC(C)OCCCNC(=O)c1cc(Sc2ccc(F)cc2)nc2ccccc12`, the B-score result is “inactive”.
With `CC(C)(C)NC(=O)NC(=O)COC(=O)C1(C)CC1(Cl)Cl` (configuration not stated), the B-score entry is “inactive”.
Consider `COc1cc2ccccc2cc1C(=O)N(CCN(C)C)c1nc2c(F)cccc2s1`, for which the B-score entry is “inactive”.
Take `CCc1nnc(NC(=O)CSc2nc3c(c(=O)n2-c2ccccc2OC)SCC3)s1`: the B-score is -5.85 (active).
On to `O=S(=O)(ON(c1ccccc1)S(=O)(=O)c1ccccc1)c1ccccc1`, for which the B-score result is “inactive”.
Under `Cc1nc(N2CCN(c3ccccn3)CC2)c2c(C)c(C(=O)Nc3ccc(F)cc3)sc2n1` stands “inactive”; under `COc1cc(NC(=S)NCc2ccco2)c(OC)cc1Cl`, “inactive”; under `CC(=O)N(C)c1ccc(NC(=O)C(F)(F)F)cc1`, -7.18 (active).
For `COC(=O)c1sc(-c2ccc(C(C)(C)C)cc2)cc1NC(=O)/C=C/C(=O)O`, the B-score is -9.91 (active).
In the case of `CC(C)=C1C2CCC1C1C(=O)N(NC(=O)c3ccco3)C(=O)C21` (configuration not stated), the B-score entry was “inactive”.
Under `CCCN1CC=C2C(C#N)=C(N)C(C#N)(C#N)C(c3cc(OC)ccc3OC)C2C1` (configuration not stated) stands -7.07 (active); under `Cc1cccc(OCC(O)Cn2c(N3CCCCC3)nc3c2c(=O)[nH]c(=O)n3C)c1` (configuration not stated), “inactive”; under `O=C(COc1ccc(-n2cnnn2)cc1)Nc1ccccc1Cl`, “inactive”.
In the case of `CCN1CC=C2C(C#N)=C(N)C(C#N)(C#N)[C@H](c3ccoc3)[C@H]2C1`, the B-score result was “inactive”.
Consider `COc1cc(NC(=O)CN2C(=O)NC(C)(c3ccc(OC(F)F)cc3)C2=O)cc(OC)c1OC` (configuration not stated), for which the B-score entry was “inactive”.
The same measure for `Cc1ccc(S(=O)(=O)N(C)c2nc3ccccc3n3c(C(C)C)nnc23)cc1`: “inactive”; for `O=C(CN1CCN(c2ccc(Cl)cc2)CC1)N1CCCC1`: -6.44 (active); for `Cc1cc(C)nc(N2CCC(C(=O)Nc3ccc4c(c3)OCCO4)CC2)n1`: “inactive”.
As for `CCOCCOCCC(C(=O)O)P(=O)(c1ccccc1)c1ccccc1` (configuration not stated), the B-score result was “inactive”.
With `COc1cc(OC)c(OC)cc1/C=N/Nc1ncnc2c1[nH]c1ccc(C)cc12`, the B-score entry is “inactive”.
With `O=C(Nc1ccccc1Cl)N1CCN(c2ccc3nncn3n2)CC1`, the B-score is -4.64 (active).
Under `CCCCCCCCC(=O)NCCOc1ccccc1` stands “inactive”; under `COc1ccc([N+](=O)[O-])cc1NC(=O)CCc1ccccc1`, “inactive”.
Under `O=C(c1ccccc1)C(Cn1cncn1)C(Sc1ccccc1)c1ccccc1` (configuration not stated) stands -5.84 (active); under `S=C(NCCc1ccccc1)NCC1CCCO1` (configuration not stated), “inactive”; under `CCCNC(=O)CSc1nc(Cc2ccccc2)nc2ccccc12`, “inactive”.
With `Cc1ccc(N2C(=O)C3C4C=CC(CC4)C3C2=O)cc1Br` (configuration not stated), the B-score entry was “inactive”.
For `Cc1ccccc1OCC(=O)Nc1nc(C)c(C(=O)N(C)C)s1`, the B-score result is “inactive”.
Regarding `O=C(N/N=C/c1ccco1)c1ccc(C(=O)N/N=C/c2ccco2)o1`, the B-score entry was “inactive”.
On to `Cc1cc(C)c(C#N)c(Nc2cccc(Br)c2)n1`, for which the B-score result is “inactive”.
Under `Cc1ccc(OC(=O)CCC(=O)Nc2ccc(Br)cc2)cc1` stands “inactive”; under `CCOC(=O)Cc1csc(NC(=O)COc2ccc3c(C)cc(=O)oc3c2)n1`, “inactive”; under `Cc1ccc(C(C(=O)NC2CCCCC2)N(C(=O)c2csnn2)C2CC2)o1` (configuration not stated), -7.09 (active).
Under `O=S(=O)(Nc1ccccc1Cl)c1cccc2nsnc12` stands “inactive”; under `COc1cccc2cc(C(N)=O)/c(=N\NC(=O)c3ccccc3)oc12`, “inactive”; under `O=C(Cc1c(F)cccc1Cl)Nc1ccc(-n2cnnn2)cc1`, “inactive”.
For the compound `O=C(Cc1nc2ccccc2[nH]c1=O)c1ccc(Cl)cc1`, the B-score was -5.73 (active).
In the case of `O=C(CSc1c2c(nc3ccc(Cl)cc13)CCCC2)NCc1ccco1`, the B-score was -6.85 (active).
On to `O=C(NCCN1CCOCC1)c1ccc(/C=C2\Sc3ccccc3N(Cc3ccc(F)cc3)C2=O)cc1`, for which the B-score result is “inactive”.
For the compound `CCc1cc2c(NC(Cc3ccccc3)C(=O)O)ncnc2s1` (configuration not stated), the B-score result is “inactive”.
As for `CCOc1ccc(NC(=O)CCNC(=O)c2ccc(Br)cc2)cc1`, the B-score was -4.98 (active).
For the compound `COc1ccc(N2CCN(C(=O)c3cn(C)c4ccc(S(=O)(=O)N5CCOCC5)cc4c3=O)CC2)cc1`, the B-score entry was “inactive”.
The same measure for `C=CCNC(=O)c1csc(-c2ccccc2)n1`: -6.07 (active).
With `CCOC(=O)C1=C(c2ccc(OC)cc2)C(=O)c2ccccc2C1=O`, the B-score result was “inactive”.
Regarding `O=C(NCCc1c[nH]c2ccccc12)c1cccc(Br)c1`, the B-score entry was “inactive”.
`CNc1nc2c(C)cccn2c(=O)c1C=Nc1ccc(OC)cc1`: the B-score result is “inactive”.
The same measure for `O=C(CN1CCN(c2ccccn2)CC1)NCc1cccs1`: “inactive”.
On to `O=C(CN1CCN(c2ccccn2)CC1)Nc1ccc(Br)cc1`, for which the B-score entry is “inactive”.
Consider `O=C(Cn1cc(C(=O)C2CC2)c2ccccc21)Nc1ccccc1Cl`, for which the B-score entry is “inactive”.
In the case of `CCOC(=O)c1c(NC(=O)CCC(=O)NCc2ccco2)sc2c1CCCC2`, the B-score result was “inactive”.
The same measure for `O=C(Cc1ccccc1)Nc1c(C(=O)N2CCCCCC2)cnn1-c1ccccc1`: “inactive”; for `ON=C1/C(=N\O)CC2(C/C1=N/O)OCCO2`: “inactive”.
As for `OCC1(Cc2ccccc2C(F)(F)F)CCN(Cc2ccncc2)CC1`, the B-score result was “inactive”.
As to `CC(=O)OCCN(CCCn1c(-c2ccncc2)nc2ccccc21)c1nc(-c2ccc(C)cc2)cs1`, the B-score entry is “inactive”.
As to `CCN(CC)CCNCC(=O)Nc1ccc(Oc2ccccc2)cc1`, the B-score result is “inactive”.
The same measure for `COc1cccc(N(Cc2nnc3n2CCCCC3)C(=O)Nc2ccccc2F)c1`: “inactive”; for `Cc1coc2c1c(C)cc1oc(=O)c(CC(=O)NCC(=O)N[C@H](C(=O)O)C(C)C)c(C)c12`: “inactive”; for `Cc1ccc(CNC(=O)CCNS(=O)(=O)c2ccc(Br)s2)cc1`: “inactive”.
In the case of `CCOc1ccc(CCNC(=O)COC(=O)c2ccc(F)c(S(=O)(=O)N3CCOCC3)c2)cc1OCC`, the B-score was -5.64 (active).
For `N#CC1=C(N)Oc2c(ccc3cccnc23)C1c1ccncc1` (configuration not stated), the B-score result was “inactive”.
As to `CCN(C(=O)CSc1nc2ccccc2n1CC)C1CCS(=O)(=O)C1` (configuration not stated), the B-score entry is “inactive”.
Under `Cc1ccc(CNC(=O)C2CC(=O)N(C3CCCCCCC3)C2)cc1` (configuration not stated) stands “inactive”.
Take `O=[N+]([O-])c1cc(Cl)cc(/C=N/NC(=S)Nc2cc(S(=O)(=O)N3CCOCC3)ccc2Cl)c1O`: the B-score was -7.04 (active).
As for `O=C1CCCN1C(=O)COc1ccc([N+](=O)[O-])cc1`, the B-score entry was “inactive”.
In the case of `O=C1CSC2=NCN(c3ccccc3)CN12`, the B-score result is “inactive”.
In the case of `Cc1ccc(N2C(=O)CC(NCc3ccc4c(c3)OCO4)C2=O)cc1Cl` (configuration not stated), the B-score result was “inactive”.
`COc1ccc(CC(=O)Nc2nc(-c3ccc(F)c(F)c3)cs2)cc1OC`: the B-score was -5.43 (active).
As to `CC1CCC(NC(=O)C2c3ccccc3C(=O)N2Cc2ccc3c(c2)OCO3)CC1` (configuration not stated), the B-score result is “inactive”.
For `CC(Nc1nc(C(F)(F)F)nc2ccccc12)c1cccs1` (configuration not stated), the B-score entry was “inactive”.
Turning to `CCC(C(=O)NC1CCCCC1)N(C(=O)c1snc(C(N)=O)c1N)c1ccc(OC)cc1OC` (configuration not stated), the B-score result is “inactive”.
As to `C/C(CC(=O)NC(C)(C)C)=N\NC(=O)c1ccco1`, the B-score entry was “inactive”.
Under `COc1cccc2sc(N(CCCN(C)C)C(=O)C(c3ccccc3)c3ccccc3)nc12` stands -7.14 (active).
Regarding `Cc1ccc(S(=O)(=O)N2CCN(S(=O)(=O)N3CCOCC3)CC2)cc1`, the B-score result is “inactive”.
`Oc1cc2c(cc1O)CN(C(=S)NCCc1ccc(Cl)cc1)CCC2`: the B-score result was “inactive”.
With `CCC1CCCCN1CCNC(=O)c1[nH]c(C)c(C(C)=O)c1C` (configuration not stated), the B-score is -5.1 (active).
For `COCCCNCC(=O)Nc1sc(C)c(C)c1C(=O)OC`, the B-score entry is “inactive”.
Turning to `Cc1ccc(C)c(N2CCN(C(=O)Cn3ncn4cccc4c3=O)CC2)c1`, the B-score entry was “inactive”.
In the case of `COC(=O)c1ccc(NC(=O)CSc2nncn2-c2cccnc2)cc1`, the B-score entry was “inactive”.
The same measure for `O=S(=O)(c1ccc2ccccc2c1)N1CCN(S(=O)(=O)N2CCOCC2)CC1`: -11.5 (active).
For the compound `COc1cc(C)c(Cl)cc1S(=O)(=O)n1ccnc1`, the B-score result is “inactive”.
Take `COCCOC(=O)c1c(C)oc2cc(Br)c(OCC(N)=O)cc12`: the B-score result is “inactive”.
As for `Cc1nnc(SCc2cc(=O)[nH]c(N3CCN(Cc4ccccc4)CC3)n2)s1`, the B-score result is “inactive”.
Take `Cc1ccc(S(=O)(=O)NCCSc2ccccc2)cc1[N+](=O)[O-]`: the B-score result was “inactive”.
Under `COC1=CCC2([N+](=O)[O-])CN(CC(=O)O)CC1([N+](=O)[O-])C2` (configuration not stated) stands -5.87 (active); under `O=[N+]([O-])c1cccc(S(=O)(=O)NCc2ccccn2)c1`, “inactive”.
As for `COCC(C)NC(=O)c1ccc(Cl)c(Cl)c1` (configuration not stated), the B-score is -8.76 (active).
Regarding `O=C(NCC(=O)N1CCN(c2ncc(C(F)(F)F)cc2Cl)CC1)c1ccc(Br)o1`, the B-score result was “inactive”.
Under `O=C(O)CCc1nc2cc(Cl)ccc2n(Cc2ccccc2)c1=O` stands “inactive”.
As for `COc1cc2c(cc1OC)C(C(C)C)=NC(C)(C)C2`, the B-score result is “inactive”.
With `CCCCn1c(N)c(N(CC(C)C)C(=O)c2ccc(-n3c(C)ccc3C)cc2)c(=O)[nH]c1=O`, the B-score entry is “inactive”.
For the compound `O=c1[nH]n2c(=O)c3c([nH]c2c1N=Nc1ccccc1)CCC3`, the B-score entry was “inactive”.
`CCCCCCCCCCCCN1C(=O)CSC1c1cccnc1` (configuration not stated): the B-score result was “inactive”.
For `COc1ccc(/C(O)=C2/C(=O)C(=O)N(CC3CCCO3)C2c2ccc(OC)c(OC)c2)cc1` (configuration not stated), the B-score entry was “inactive”.
For the compound `O=C(Nc1nc2ccccc2s1)c1ccc2c(c1)OCO2`, the B-score entry is “inactive”.
With `O=c1[nH]snc1-c1c(Cl)cccc1Cl`, the B-score entry was “inactive”.
Take `CCOc1ccc(C(=O)N(Cc2ccc(N(C)C)cc2)C2CCS(=O)(=O)C2)cc1` (configuration not stated): the B-score result was “inactive”.
In the case of `Cc1ccc(S(=O)(=O)N2CCN(C(=O)N3CCOCC3)CC2)c(C)c1`, the B-score result is “inactive”.
The same measure for `Cc1c(CCO)c(=O)[nH]n1C(=O)c1c(F)cccc1F`: “inactive”; for `CCOC(=O)c1ccc2[nH]c3c(c2c1)CCCC3NC=O` (configuration not stated): “inactive”; for `CCOC(=O)C1C(=O)C=C(c2ccc(OC)cc2)CC1c1ccco1` (configuration not stated): -5.76 (active).
On to `C=CCn1nc(-c2ccccc2)c2c(C)onc2c1=O`, for which the B-score is -6.96 (active).
In the case of `O=C(CNC(=O)C12CC3CC(CC(C3)C1)C2)OCC(=O)N1CCCCC1`, the B-score result is “inactive”.
`O=[N+]([O-])c1ccc(NCCCN2CCOCC2)c(Cl)c1`: the B-score entry is “inactive”.

The record behind these values is PubChem BioAssay AID588676 (Johns Hopkins Ion Channel Center, 2011).
